Bioassay records as filed in PubChem.
Most compounds without a hit are left out; they make up all but 28% or so of the library.
CYP2C19 inh: human CYP2C19 inhibition; P33261; CYP2C19 Supersomes, luciferin-H EGE luminescence, 30 min; inhibition, % at 5 µM; actives 21% (n = 96,000); AID 778;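 active means CYP2C19 inhibition above a set limit at 5 µM in the primary screen, cut at about 50% in these data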;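 further: plate controls were negative control wells for no effect and 2.5 mM tranylcypromine positive control for full effect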
Target sequence (P33261 whole entry, looked up): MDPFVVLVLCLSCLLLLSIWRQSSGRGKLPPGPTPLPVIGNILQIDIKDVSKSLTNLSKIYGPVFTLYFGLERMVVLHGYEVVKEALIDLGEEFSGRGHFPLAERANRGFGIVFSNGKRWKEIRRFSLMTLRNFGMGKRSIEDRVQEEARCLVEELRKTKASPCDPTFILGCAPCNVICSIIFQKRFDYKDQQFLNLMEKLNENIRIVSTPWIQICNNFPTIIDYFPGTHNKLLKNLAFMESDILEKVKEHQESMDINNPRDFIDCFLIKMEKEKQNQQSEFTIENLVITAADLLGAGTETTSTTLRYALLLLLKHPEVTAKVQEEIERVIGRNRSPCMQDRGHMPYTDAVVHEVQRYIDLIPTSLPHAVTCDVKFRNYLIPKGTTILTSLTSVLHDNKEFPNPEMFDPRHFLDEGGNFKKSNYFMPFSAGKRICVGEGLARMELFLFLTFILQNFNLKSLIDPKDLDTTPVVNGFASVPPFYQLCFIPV
Plk1 PBD FP: Plk1 (human) PBD binding inhibition; P53350; Plk1 PBD phosphopeptide binding, fluorescence polarization; inhibition, %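 (tested at about 20 µM)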; actives 0.13% (n = 97,000); in the data active means inhibition above about 34%, passing the limit was not always enough
PLK1 kinase inh: blocks human PLK1 kinase activity | AID 619 | P53350 | recombinant PLK1 kinase, TR-FRET peptide phosphorylation | actives 0.53% (n = 97,000) | inhibition, % at 10 µM;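 active means inhibition of 50% or more in the single-concentration screen; inactive means inhibition below 50%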;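 further: 0% = DMSO max control and 100% = H-89 dihydrochloride min control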
CYP2C9 inhib: blocks human cytochrome P450 2C9; P11712; CYP2C9 Supersomes, luciferin-H conversion, luminescence; inhibition, % at 5 µM; actives 20% (n = 96,000);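 active means blocking of liver enzyme CYP2C9 beyond about 50% at 5 µM, limit read from the data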
CYP2C9 act: increases human cytochrome P450 2C9 activity; actives 1.4% (n = 96,000); activation factor at 5 µM; P11712; AID 1024; recombinant CYP2C9, luciferin-H conversion, luminescence; stronger effect = higher value; factor 1 = untreated enzyme, 0 = blocked;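 active means activation factor of 2 or more for CYP2C9 at a 5 µM dose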;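 further: 0 = sulfaphenazole-blocked wells and 1 = vehicle-only wells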
CYP2C19 activ: activators of human cytochrome P450 2C19; recombinant CYP2C19, luciferin-H EGE luminescence; stronger effect = higher value; 0 = fully inhibited enzyme, 1 = untreated enzyme; activation factor at 5 µM; P33261; 96,000 tested, under 10 active;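 active means activation factor of at least 2 at 5 µM in the primary screen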;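 further: 0 = wells with 2.5 mM tranylcypromine and 1 = vehicle-only wells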
Starred values were filed as active, the others as inactive; / = no result given.

SMILES	CYP2C19 inh	Plk1 PBD FP	PLK1 kinase inh	CYP2C9 inhib	CYP2C9 act	CYP2C19 activ
Cc1[nH]nc2c1C(c1ccccc1F)CC(=O)N2 (centres undefined)	0	12	3	-8	1.1	1
Cc1nc(NC(=O)c2cc3c(C)nn(-c4ccccc4)c3s2)sc1C(=O)Nc1ccccc1	38	23	-16	59*	0.4	0.6
Cc1ccc(CCNC(=O)CS(=O)Cc2nc(-c3cccc(C)c3)oc2C)cc1 (centres undefined)	64*	-12	62*	70*	0.3	0.4
Cc1nc2nc(-c3ccc(Cl)cc3)cn2nc1C	56*	-1	-11	2	1	0.4
CN(Cc1ccccc1)c1ncnc2ccc(Br)cc12	97*	-15	6	84*	0.2	0
CC(C)Oc1ccc(CNC(=S)N/N=C/c2cccnc2)cc1	18	3	-10	32	0.7	0.8
CCC1SC2=NC(C)=C(C(=O)OC)C(c3ccc(C(=O)OC)cc3)N2C1=O (centres undefined)	93*	5	-4	49	0.5	0.1
CCOC(=O)CSc1nc2ccccc2c(=O)n1CCCCCC(=O)NCc1ccco1	60*	-7	-20	97*	0	0.4
COc1ccc(N2C(=O)CC(S/C(N)=N/N=C(\C)c3cccs3)C2=O)cc1 (centres undefined)	21	-17	-14	44	0.6	0.8
Clc1ccc(Nc2nc(-c3cccnc3)cs2)cc1	83*	1	-4	6	0.9	0.2
CC(=O)/C(=C\Nc1ccc(OCc2ccccc2)cc1)c1ccccc1	-1	25	-20	85*	0.2	1
Cc1ccc(C(C)C)c(OCC(=O)Nc2ccc(Cl)cn2)c1	36	-4	-5	22	0.8	0.6
CCOc1ccc(C(C)=O)cc1CSc1nnc(-c2ccoc2C)n1N	86*	26	-13	74*	0.3	0.1
CCc1sc(N(C(=O)Cc2ccccc2)c2ccc(F)cc2)nc1-c1ccccc1	86*	-14	-4	51*	0.5	0.1
CCOC(=O)N1CCN(C2CC(=O)N(c3ccc(Oc4ccccc4)cc3)C2=O)CC1 (centres undefined)	-12	-2	-6	9	0.9	1.1
COc1ccc(CNC(=O)C(OC(C)=O)c2ccccn2)cc1 (centres undefined)	12	-2	-2	8	0.9	0.9
O=C(NC1CCCCC1)c1ccc(CNc2ccccc2)o1	62*	1	-1	58*	0.4	0.4
Cc1cc(C)c(S(=O)(=O)N2CCCCC2)c(C)c1-n1ncnn1	69*	16	-12	-110	2.1*	0.3
COc1cc(C(=O)N2CCN(C(=O)c3ccccc3)CC2)cc(OC)c1OC	-17	5	-5	-23	1.2	1.2
CSc1nnc(Cn2c(=O)sc3ccccc32)n1CCc1ccccc1	39	13	-1	45	0.6	0.6
CCOC(=O)Nc1ccc2c(c1)N(C(=O)CCN1CCN(C)CC1)c1ccccc1S2	0	22	0	-18	1.2	1
CCCc1cc(C(N)=O)c(NC(=O)c2ccoc2C)s1	67*	11	-2	88*	0.1	0.3
C=CCn1c(SCC(N)=O)nnc1-c1ccccc1O	6	-16	2	-30	1.3	0.9
CCOC(=O)c1[nH]nc(N)c1NC(=O)c1ccc(Cl)cc1Cl	/	-9	-7	/	/	/
Cc1ccc(-n2ncc(N(C)C)c(Cl)c2=O)cc1	15	44	-5	-5	1.1	0.9
SMILES	CYP2C19 inh	Plk1 PBD FP	PLK1 kinase inh	CYP2C9 inhib	CYP2C9 act	CYP2C19 activ
c1ccc(Nc2cc(Nc3ccccc3)[nH]n2)cc1	74*	-11	-1	45	0.5	0.3
CCN1CCN(c2nc(C)c3c(n2)CCCC3=O)CC1	-18	-21	-5	12	0.9	1.2
CC(C)(C)n1nnnc1C(c1cccs1)N(Cc1cccnc1)Cc1ccccc1Cl (centres undefined)	96*	13	2	92*	0.1	0
COCCNC(=O)c1c[nH]c2ccc(S(=O)(=O)N3CCC4(CC3)OCCO4)cc2c1=O	12	-12	14	20	0.8	0.9
O=C(CCC(=O)c1cccs1)NCc1ccc(Cl)cc1	44	-1	-7	-45	1.5	0.6
CCOC(=O)c1cc(-c2nnc(SCC(=O)Nc3ccc(F)cc3)o2)c(C)nc1C	20	/	/	51*	0.5	0.8
O=C(Cc1csc(N2CCOCC2)n1)N/N=C/c1ccc(F)cc1	6	6	-6	22	0.8	0.9
O=C1CC(C(=O)NCc2ccccc2)C2(CCCC2)O1 (centres undefined)	39	-5	-5	6	0.9	0.6
O=C(Nc1ccc2nc(-c3cccs3)c(-c3cccs3)nc2c1)N1CCOCC1	20	14	-14	42	0.6	0.8
Cc1ccc(CSc2nc3c(c(SCC(=O)O)n2)CCCC3)cc1	-3	15	-20	32	0.7	1
Cc1ccc2nsnc2c1NS(=O)(=O)c1c(C)ccc2nsnc12	35	12	-6	56*	0.4	0.6
Cc1ccc(S(=O)(=O)N(C)c2ccc(N)cc2)cc1	94*	-14	-8	-118	2.2*	0.1
COc1cccc(CN2CCN(c3cccc(C(F)(F)F)c3)CC2)c1OC	/	-3	-8	/	/	/
O=C1CCCC(O)=C1C1C2=C(CCCC2=O)Oc2ccccc21 (centres undefined)	9	-27	3	20	0.8	0.9
CC(NC(N)=O)C(=O)OCc1ccc(Cl)cc1Cl (centres undefined)	43	-8	-12	-41	1.4	0.6
O=C(COC(=O)C1COc2ccccc2O1)NC(=O)NC1CCCCC1 (centres undefined)	2	34	-4	14	0.9	1
Cc1ccc(C=C2C(=O)c3ccccc3C2=O)s1	13	-9	0	48	0.5	0.9
CCn1nc([N+](=O)[O-])c(C(C#N)c2nc3cc(C(F)(F)F)ccc3s2)c(Cl)c1=O (centres undefined)	9	11	22	30	0.7	0.9
CCCCOc1ccc(S(N)(=O)=O)cc1	5	20	-9	8	0.9	1
CC(=O)NCC(=O)OCN1C(=O)c2ccccc2C1=O	/	13	-15	/	/	/
CN(Cc1ccccc1)Cc1nc2c(c(=O)n(C)c(=O)n2C)n1CCCc1ccccc1	83*	8	-11	94*	0.1	0.2
COc1ccc(CN(Cc2ccccn2)C(=O)CN2C(=O)COc3ccccc32)cc1	47	0	-6	42	0.6	0.5
N#Cc1cccc(-n2c(-c3ccccc3)nnc2-c2ccccc2)c1C#N	89*	-3	-1	89*	0.1	0.1
O=C(CSc1cccs1)Nc1ccc2ccccc2c1	60*	30	-4	64*	0.4	0.4
O=C(Nc1ccc(OC(F)(F)F)cc1)c1n[nH]c(Cn2cncn2)n1	32	28	-8	23	0.8	0.7
COC(=O)CSc1nc2sc3c(c2c(=O)n1C1CCCCC1)CCN(C)C3	78*	14	-8	52*	0.5	0.2
Cc1cc2n(n1)C(c1ccc3c(c1)OCO3)Nc1ccccc1-2 (centres undefined)	88*	8	-5	70*	0.3	0.1
